Source: PubChem BioAssay (NCI)
Several values for one entry are separate records, joined by “and”; a condition that tells them apart may be missing. Equal entries are not always repeated. This is part of a sample that, as a whole, favours compounds with a hit. Of some 83,000 tested, about 20% had one in any assay.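 Each cell line was grown in a 96-well plate and treated with one concentration of compound for 48 hours. Values below 10 were considered active.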 Values without a mark were called inactive. Activity calls are given as the source filed them.

What follows are molecules tested on MDA-MB-468 breast (assay: NCI-60 one-dose screen, 48 h (100 = growth as untreated, 0 = no growth, -100 = all killed)). Settings: 10 µM unless noted.
For `CCCCC(CCCCCC(CCCC)C1NC(C)Cc2cc(OC)c(OC)cc21)C1NC(C)Cc2cc(OC)c(OC)cc21` (stereo not given), the growth was -84.7% (active). Work on `COc1cc(C2NC(c3cc(OC)c(OC)c(OC)c3)C(C#N)(C#N)C2(C#N)C#N)cc(OC)c1OC` (stereo not given) yielded a growth of 93.2%. `Cc1n(Cc2ccc3ccccc3n2)cc[n+]1Cc1ccc2ccccc2n1` was tested, and the growth was 8.07% (active). With `C=CN(C(=O)N1CCN(c2cc3c(cc2F)c(=O)c(C(=O)O)cn3C2CC2)CC1)c1nc(-c2ccc(OC)cc2)cs1` the growth was 13.4%. With `NCCCNc1nc2ccccc2c2c(=O)c3cc(F)ccc3sc12` the growth was 1.26% (active). Molecule `O=C(CSc1nnc(-c2ccc(Cl)cc2)n1-c1ccccc1)Nc1cccc(Cl)c1` has a growth of 79.8%. For `COc1ccc(Nc2nc(NCCNc3ccnc4cc(Cl)ccc34)nc(N3CCOCC3)n2)cc1`, the growth was 23.9%. `CCOc1ccc2nc(NC(=O)c3ccc(C(F)(F)F)cc3)sc2c1` showed a growth of 111%. In the case of `CCOC(=O)c1c2c(n3ccc(NC(=O)CCN4CCCC4)cc13)C(=O)c1ncccc1C2=O`, the growth is reported as -82% (active). For `CCN(CC)Cc1cc(Nc2c3ccc(Cl)cc3nc3ccc(OC)cc23)ccc1O`, the growth was 60.5%. `Nc1ccccc1-c1ccn[nH]1` was tested, and the growth was 101%. For `C=C1C(=O)O[C@H]2[C@H]1CC/C(COC(=O)c1cc3ccccc3s1)=C\CC[C@@]1(C)O[C@@H]21`, the growth was -48.4% (active). In the case of `O=C1C=C(OCC=C(Cl)Cl)C(=O)c2ccccc21`, the growth is reported as 41.5%. With `CCN1CCN(C(=O)[C@@]2(C)CC[C@]3(C)CC[C@]4(C)C(=CC(=O)[C@@H]5[C@@]6(C)CC[C@H](OC7C[C@@H](O)[C@@H](O)C(C)O7)C(C)(C)[C@@H]6CC[C@]54C)[C@@H]3C2)CC1` (stereo not given in full) the growth was 16.9%. Work on `Nc1c(C(=O)Nc2ccncc2)sc2nc3c(cc12)C(O)CCC3` (stereo not given) yielded a growth of 88.5%. For `COc1ccc(/C=C2\SC(=Nc3cc(C)on3)NC2=O)cc1`, the growth was 95.6%. In the case of `CCOC(=O)/C(C)=C\c1ccc(OC)c(OC)c1`, the growth is reported as 103%. `Cc1cc(O)c(C2=NN(c3ccc(S(N)(=O)=O)cc3)C(c3ccccc3Cl)C2)cc1Cl` (stereo not given) gave a growth of 28.9%. For `COc1cc2ncnc(-n3ncc4cc(NC(=O)Nc5ccccc5)ccc43)c2cc1OC`, the growth was -67% (active). Molecule `O=C(/C=C/c1cccc(Br)c1)c1ccccc1` has a growth of 84.9%. `Cc1ccc(N2C(=O)C=CC2=O)cc1` was tested, and the growth was -25.2% (active). Work on `COc1ccc2c(Cl)cc(NC(=O)Nc3c(C)cccc3C)nc2c1` yielded a growth of 79.2%. For `Cn1c(=O)n(-c2ccc(C(C)(C)C#N)cc2)c2c3cc(-c4cnc5ccccc5c4)ccc3ncc21`, the growth was -24.6% (active) and -48.4% (active). `CC1(COc2ccc3ncc(C#Cc4cncc(C(=O)Nc5cc(C(C)(C)C)on5)c4)n3n2)COC1` showed a growth of 85%. Work on `CCCCCCCCCN1C(=O)/C(=c2\sc3n(c2=O)C2C(NN=3)N(CC)C(=O)N2CC)c2ccccc21` (stereo not given) yielded a growth of 37.9%. In the case of `CCOC(=O)c1c(O)c2cc(-c3ccccc3)nc(OCC)c2c(=O)n1C`, the growth is reported as 89%. `NCCN1CCN(c2nc(-c3ccccc3)nc3nc(-c4ccccc4)oc23)CC1` was tested, and the growth was -33.6% (active). `CCC/C=C(\C)C(C)(C#N)C(=O)OCC` (stereo not given) showed a growth of 102%. With `Cc1cc2c(-c3nc4ccccc4n3C)c(O)c(O)cc2c(O)c1-c1c(C)cc2c(-c3nc4ccccc4n3C)c(O)c(O)cc2c1O` the growth was 35.7%. Molecule `O=C1C=CC2(NN=C(c3ccccc3)N2c2ccccc2)c2cccc(O)c21` (stereo not given) has a growth of 36.2%. With `Cn1c(=O)c2[nH]c(N/N=C/c3ccccc3Br)nc2n(C)c1=O` the growth was 115%. In the case of `C/C(=N/O)c1ccc(NC(=O)Cn2nc(-c3ccc(Cl)cc3)nc2N)cc1`, the growth is reported as 100%. In the case of `Nc1nc2c(ncn2[C@@H]2O[C@H](CS)[C@@H](O)[C@H]2O)c(=O)[nH]1`, the growth is reported as 97.8%. For `O=c1[nH]ncc(Br)c1Br`, the growth was -15.7% (active). In the case of `O=C1CCC(N2C(=O)c3cccc(NCCCC4CCN(CCNC(=O)c5cc6c(o5)C(=O)c5ccccc5C6=O)CC4)c3C2=O)C(=O)N1` (stereo not given), the growth is reported as -73.9% (active). For `O=C(/C=C/c1ccc(Cl)cc1)c1ccc(Br)cc1`, the growth was 107%. `Cc1cc2c(cc1C)N(C(=O)CCl)CC(=O)N2` was tested, and the growth was -12.6% (active). `CN(C)c1ccc(-c2ccc3c(c2)c(-c2ccccc2)nc(=O)n3C)cn1` was tested, and the growth was 5.69% (active). `Nc1cc2nc3ccccc3sc-2cc1=O` showed a growth of 72.9%. `O=C(O)CCCCCCCCCCN1C(=O)/C(=C2/C(=O)N(CC(=O)O)c3ccc(Br)cc32)SC1=S` gave a growth of 102%.
